# According to PubChem BioAssay (NCATS):
# Values without a mark were called inactive. Results filed as inconclusive are left out. Where a call stands in place of a potency, no number is given. Active and inactive are the calls of the source. Unless noted, the call rests on the fitted dose curve.
# Experiments:
# [1] = molecular target: Estrogen receptor (Homo sapiens) (UniProt P03372); assay: qHTS assay for small molecule agonists of estrogen receptor alpha signaling (AID 588514); further: nearly all actives have a fitted effect of over 70% in size
# Outline: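 EC50 and efficacy came from Hill fits of beta-lactamase reporter signal (CCF4 dye, 2 h at room temperature) scaled between DMSO and 20 nM 17-beta-estradiol. Agonist mode: HEK293 ER-alpha-UAS-bla cells in charcoal/dextran-stripped serum medium, 18 h compound exposure at 37 C.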
# [2] = qHTS assay to identify small molecules that stimulate interleukin-8 (IL-8) secretion (AID 651758; active means well fitted activation curve with a large enough effect in the signal ratio; the % refers to the signal ratio)
# Outline: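 Secreted IL-8 measured homogeneously by TR-FRET (two labelled anti-IL-8 antibodies, 1-3 h at room temperature) after a 16 h, 37 C compound treatment of THP-1 cells at 2000 cells/well.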
# [3] = molecular target: Cytochrome P450 3A4 (Homo sapiens) (UniProt P08684); assay: qHTS Assay for Activators of Cytochrome P450 3A4 (AID 885; active means well fitted activation curve with a large enough effect; further: nearly all actives have a fitted effect of over 65% in size)
# Outline: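 Luminescent readout of luciferin formed from 25 uM Luciferin-PPXE (KM level) by 20 nM CYP3A4 in 200 mM KPO4, with 60 min NADPH-driven reaction at room temperature after 10 min compound exposure. Ketoconazole (57 uM) defined 100% inhibition.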
# [4] = molecular target: Bile acid receptor (Homo sapiens) (UniProt Q96RI1); assay: qHTS assay for small molecule antagonists of farnesoid X receptor signaling (AID 588526)
# Outline: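 Beta-lactamase reporter antagonist mode: HEK293T FXR-UAS-bla cells, titrated compound, CDCA stimulation, 16 h 37 C, CCF4 dye 2 h RT. Data normalized to CDCA 50 uM and DMSO; Hill-fit IC50.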
# [5] = molecular target: Androgen receptor (Homo sapiens) (UniProt P10275); assay: qHTS assay for small molecule agonists of androgen receptor signaling (AID 588515; active means well fitted curve in the direction sought with a large enough effect in the signal ratio, with a control signal flat; the % refers to the signal ratio); conditions: AR-UAS-bla HEK293, beta-lactamase ratio, agonist 16 h; active compounds read high
# Outline: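 Stimulation of an AR-responsive β-lactamase reporter in GripTite HEK293 cells was measured after 16 h compound exposure at 37 °C, via CCF4 fluorescence after 2 h RT. EC50 from Hill fits, normalized to R1881 at 30 nM.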
# [6] = molecular target: Androgen receptor (Homo sapiens) (UniProt P10275); assay: qHTS assay for small molecule antagonists of androgen receptor signaling (AID 588516; active means well fitted curve in the direction sought with a large enough effect in the signal ratio, with a control signal flat, not every such curve was filed as active; the % refers to the signal ratio)
# Outline: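 Antagonist mode: inhibition of R1881-stimulated (10 nM final) bla reporter in GeneBLAzer AR HEK 293 cells, 16 h at 37C, compounds titrated. IC50 and efficacy from Hill-equation fits of 405/460–530 nm FRET ratios.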
# Bile acid receptor (Homo sapiens), sequence (Q96RI1 whole entry, looked up): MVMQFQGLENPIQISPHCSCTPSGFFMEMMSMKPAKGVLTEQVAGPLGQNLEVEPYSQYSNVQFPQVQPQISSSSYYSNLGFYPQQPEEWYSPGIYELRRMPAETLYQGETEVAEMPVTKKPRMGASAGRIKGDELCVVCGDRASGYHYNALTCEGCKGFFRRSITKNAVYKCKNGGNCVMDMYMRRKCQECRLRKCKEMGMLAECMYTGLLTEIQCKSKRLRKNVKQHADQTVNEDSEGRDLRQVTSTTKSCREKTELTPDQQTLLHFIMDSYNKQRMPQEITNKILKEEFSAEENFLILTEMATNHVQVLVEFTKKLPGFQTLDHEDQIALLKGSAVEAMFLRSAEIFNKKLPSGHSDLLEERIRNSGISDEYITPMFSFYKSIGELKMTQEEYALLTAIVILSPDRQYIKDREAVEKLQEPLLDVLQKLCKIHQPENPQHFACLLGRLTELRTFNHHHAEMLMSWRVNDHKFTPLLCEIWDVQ
# Androgen receptor (Homo sapiens), sequence (P10275 whole entry, looked up): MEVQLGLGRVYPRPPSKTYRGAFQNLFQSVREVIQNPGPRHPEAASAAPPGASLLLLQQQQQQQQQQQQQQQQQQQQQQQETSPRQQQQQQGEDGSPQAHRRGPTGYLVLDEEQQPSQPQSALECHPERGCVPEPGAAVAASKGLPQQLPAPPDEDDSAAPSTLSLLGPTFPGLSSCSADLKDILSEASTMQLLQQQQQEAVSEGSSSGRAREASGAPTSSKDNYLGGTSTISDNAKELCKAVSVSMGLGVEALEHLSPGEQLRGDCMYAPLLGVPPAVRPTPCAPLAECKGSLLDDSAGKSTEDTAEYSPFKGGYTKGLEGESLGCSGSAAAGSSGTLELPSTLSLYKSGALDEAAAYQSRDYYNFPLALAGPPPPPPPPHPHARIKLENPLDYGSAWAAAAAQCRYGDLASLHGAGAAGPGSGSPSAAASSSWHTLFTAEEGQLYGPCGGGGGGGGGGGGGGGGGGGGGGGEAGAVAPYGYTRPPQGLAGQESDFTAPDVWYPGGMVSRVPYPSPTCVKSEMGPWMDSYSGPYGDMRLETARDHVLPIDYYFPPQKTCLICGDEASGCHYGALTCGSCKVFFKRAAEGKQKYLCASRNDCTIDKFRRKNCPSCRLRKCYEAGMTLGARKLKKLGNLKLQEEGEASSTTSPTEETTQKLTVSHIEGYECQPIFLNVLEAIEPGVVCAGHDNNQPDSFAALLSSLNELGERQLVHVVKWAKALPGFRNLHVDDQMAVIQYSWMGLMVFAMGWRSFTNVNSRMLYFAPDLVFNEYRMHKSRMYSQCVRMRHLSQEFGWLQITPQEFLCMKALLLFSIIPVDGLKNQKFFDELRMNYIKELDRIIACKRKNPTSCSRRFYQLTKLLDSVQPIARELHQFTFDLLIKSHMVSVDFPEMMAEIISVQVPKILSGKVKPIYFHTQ
# Estrogen receptor (Homo sapiens), sequence (P03372 whole entry, looked up): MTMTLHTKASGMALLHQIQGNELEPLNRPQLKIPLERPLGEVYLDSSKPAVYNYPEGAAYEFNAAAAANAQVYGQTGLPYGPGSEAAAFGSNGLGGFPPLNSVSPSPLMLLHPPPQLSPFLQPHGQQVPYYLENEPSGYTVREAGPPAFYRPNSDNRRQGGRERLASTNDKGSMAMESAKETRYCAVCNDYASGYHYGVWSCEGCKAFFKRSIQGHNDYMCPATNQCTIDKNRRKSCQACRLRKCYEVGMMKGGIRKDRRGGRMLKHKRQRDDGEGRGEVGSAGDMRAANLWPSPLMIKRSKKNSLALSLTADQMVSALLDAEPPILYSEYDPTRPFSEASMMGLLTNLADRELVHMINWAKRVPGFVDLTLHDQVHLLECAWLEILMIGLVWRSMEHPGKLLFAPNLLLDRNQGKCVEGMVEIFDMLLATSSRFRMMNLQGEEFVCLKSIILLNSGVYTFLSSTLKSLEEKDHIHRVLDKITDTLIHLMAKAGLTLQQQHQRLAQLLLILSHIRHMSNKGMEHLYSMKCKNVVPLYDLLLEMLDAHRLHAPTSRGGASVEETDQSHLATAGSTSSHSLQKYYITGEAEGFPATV
# Cytochrome P450 3A4 (Homo sapiens), sequence (P08684 whole entry, looked up): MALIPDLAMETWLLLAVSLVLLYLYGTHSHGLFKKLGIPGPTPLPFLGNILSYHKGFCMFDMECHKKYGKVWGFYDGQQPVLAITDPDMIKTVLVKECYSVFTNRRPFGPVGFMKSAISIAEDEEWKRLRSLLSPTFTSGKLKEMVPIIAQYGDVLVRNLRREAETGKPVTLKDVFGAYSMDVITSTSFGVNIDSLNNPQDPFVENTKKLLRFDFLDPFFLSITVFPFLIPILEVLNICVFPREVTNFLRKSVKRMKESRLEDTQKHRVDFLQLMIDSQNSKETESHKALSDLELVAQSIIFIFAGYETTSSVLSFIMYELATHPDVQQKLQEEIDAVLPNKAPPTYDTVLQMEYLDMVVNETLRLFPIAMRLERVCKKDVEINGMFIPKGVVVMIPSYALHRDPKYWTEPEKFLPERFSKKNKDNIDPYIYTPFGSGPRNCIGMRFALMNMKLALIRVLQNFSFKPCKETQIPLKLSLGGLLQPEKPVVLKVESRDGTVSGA
smiles,measurement,setting,value
N#CCCC#N,Potency,[1],inactive
Cc1coc2c1CCC(C)C2 (configuration not stated),Potency,[1],inactive
same,Potency,[2],inactive
Oc1cc(Cl)ccc1Cl,Potency,[3],inactive
same,Potency,[2],inactive
C=CCc1cc(OC)c2c(c1)OCO2,Potency,[3],inactive
CCC[N+](=O)[O-],outcome,[4],inactive
ClC(Br)Br,Potency,[2],inactive
CCCCC#N,Potency,[1],inactive
Cc1ccc(N)cc1Cl,Potency,[3],inactive
same,Potency,[1],inactive
CC(C)OC(=O)Cc1ccccc1,Potency,[1],inactive
c1ccoc1,Potency,[1],inactive
CCC(Cl)[N+](=O)[O-] (configuration not stated),outcome,[4],inactive
CC(C)Br,Potency,[1],inactive
same,outcome,[4],inactive
NNC(N)=S,Potency,[1],inactive
same,outcome,[4],inactive
C/C=C/CC#N,Potency,[1],inactive
same,outcome,[4],inactive
same,Potency,[2],inactive
C1CC2OC2CC1C1CO1 (configuration not stated),Potency,[1],inactive
same,outcome,[4],inactive
same,Potency,[2],inactive
O=[N+]([O-])c1ccccc1-c1ccccc1,Potency,[1],inactive
CCCCCc1cc(O)cc(O)c1,Potency,[3],inactive
same,outcome,[4],inactive
Cc1cc(Cl)ccc1O,outcome,[4],inactive
same,Potency,[2],inactive
CC(=O)NNc1ccccc1,activation,[5],7.34%
same,outcome,[6],inactive
same,outcome,[4],inactive
CN(C)N=O,outcome,[4],inactive
FC(Cl)(Cl)Cl,activation,[5],5.32%
same,outcome,[6],inactive
O=[N+]([O-])c1cc(Cl)c(Cl)cc1Cl,Potency,[1],inactive
same,Potency,[2],inactive
Cc1ccc(N)cc1C,Potency,[1],inactive
same,outcome,[4],inactive
O=[N+]([O-])c1ccc(Cl)c(Cl)c1Cl,Potency,[1],inactive
Nc1ccc(Cc2ccc(N)cc2)cc1,Potency,[3],inactive
same,outcome,[4],inactive
ClC(Cl)C(Cl)Cl,Potency,[1],inactive
same,outcome,[4],inactive
O=[N+]([O-])c1ccc2c3c(cccc13)CC2,Potency,[3],inactive
same,Potency,[1],inactive
NC1CCC(CC2CCC(N)CC2)CC1 (configuration not stated),Potency,[1],inactive
Oc1c(Cl)cccc1Cl,Potency,[1],inactive
same,Potency,[2],inactive
CN(C)C(=O)Nc1ccc(Cl)cc1,outcome,[4],inactive
same,Potency,[2],inactive
OCCOCCO,Potency,[1],inactive
same,Potency,[2],inactive
Cc1ccc(N)c(C)c1,outcome,[4],inactive
Nc1cccc(Cl)c1,Potency,[1],inactive
same,outcome,[4],inactive
Clc1ccc(C(Cl)(Cl)Cl)cc1Cl,Potency,[1],inactive
